# Laboratory results from paper PMC4552634, “A New Set of Chemical Starting Points with Plasmodium falciparum Transmission-Blocking Potential for Antimalarial Drug Discovery” (PLoS ONE, 2015).
# Read-outs that look alike come from different tables or passages of the source. Among all 13,000 compounds or so, about 3,200 (25%) showed an effect of 50% or more. The list shows a part of the results.
# Tested on: P. falciparum stage V gametocytes
# Set-up: BacTiter-Glo ATP luminescence viability of purified stage V gametocytes in 384-well plates, per cent inhibition versus DMSO
# Settings: 48 h, 5 µM, inhibitor
Compound,% Inhibition [%],% Inhibition (% Inhibition) [%]
COc1ccc(-c2nc3nc4ccccc4cc3[nH]2)c(OCC(O)CNC(C)C)c1 (stereo not drawn) [TCMDC-137443],26.08,–
Cc1nc2nc(N)nc(N)c2c(C)c1Cc1ccccc1Br [TCMDC-137242],-1.627,–
c1ccc(CNc2nc(NCCc3cnc[nH]3)nc(NCc3cccc4ccccc34)n2)cc1 [TCMDC-139737],1.176,–
CCCC(C)NC[C@@H](O)[C@H](Cc1ccccc1)NC(=O)c1cc(C2CCCC2)cc(N2CCCCS2(=O)=O)c1 (stereo partly drawn) [TCMDC-135216],60.63,–
CC(C)(C)c1cc(/C=C/C(=O)NC2CCC(CN3CCC(c4c[nH]c5ccccc45)CC3)CC2)cc(C(C)(C)C)c1O (stereo not drawn) [TCMDC-139767],–,105.4
CN1CCN(c2nc(NCCNc3ccc([N+](=O)[O-])cc3)c3ccccc3n2)CC1 [TCMDC-124567],35.05,–
CCN(CCCNc1nc(=S)[nH]c2cc(OC)c(OC)cc12)c1ccccc1 [TCMDC-124446],83.33,–
FC(F)(F)c1ccc2[nH]c(-c3ccc(-c4ccc(CNCCc5ccncc5)cc4)cc3)nc2c1.O=C(O)C(F)(F)F [TCMDC-132852],-64.17,–
O=C(O)C(F)(F)F.OC1CCCN(Cc2ccc(-c3ccc(-c4nc5ccccc5[nH]4)cc3)cc2)C1 (stereo not drawn) [TCMDC-133829],-32.2,–
COc1cc(C(=O)NC2CCN(Cc3ccccc3)CC2)ccc1-c1cc2cc(Cl)c(Cl)cc2[nH]1 [TCMDC-141286],1.884,–
CC1(C)N=C(N)NC(NOCC=Cc2ccccc2)=N1 [TCMDC-131690],-2.035,–
CS(=O)(=O)c1ccccc1CNC(=O)c1cccc(-c2ccc(-c3nc4cc(C(F)(F)F)ccc4[nH]3)cc2)c1 [TCMDC-132506],-36.65,–
O=C(NCC1CCN(Cc2ccsc2)C1)c1cc(-c2cccc(C(F)(F)F)c2)cs1.O=C(O)C(F)(F)F (stereo not drawn) [TCMDC-134478],-49.55,–
CNC(=O)c1cnc(Nc2ccc3[nH]c(=O)[nH]c3c2)nc1Nc1cccc(OC(C)C)c1 [TCMDC-141390],-16.36,–
Cc1ccc2c(OCCN3CCC(Cc4ccc5c(c4)NC(=O)CO5)CC3)cc(F)cc2n1 [TCMDC-141356],22.38,–
CCN(CC)CCOc1ccc(C(O)(C#CC(O)(c2ccc(OCCN(CC)CC)cc2)c2ccc([N+](=O)[O-])cc2)c2ccc([N+](=O)[O-])cc2)cc1 (stereo not drawn) [TCMDC-137201],116.9,–
CCc1ccc(CN(Cc2ccc(C)cc2)Cc2ccc(NC(C)=O)cc2)cc1 [TCMDC-140034],13.22,–
O=C(/C=C/c1ccc(C(F)(F)F)cc1)N1CCC(CCN2CCC(c3c[nH]c4ccccc34)CC2)CC1 [TCMDC-139761],107.6,–
CCNc1cc(-c2cccc(OC)c2)nc(Nc2ccc(F)cc2)n1 [TCMDC-134014],-12.85,–
Cc1cccc(CCCNC(=O)CN(c2cccc(C(F)(F)F)c2)S(=O)(=O)c2ccc(C(F)(F)F)cc2)c1 [TCMDC-136508],-41.52,–
Cc1cccc2[nH]c(-c3ccc(-c4cccc(NC(=O)C(=O)c5cccn5C)c4)cc3)nc12 [TCMDC-136907],90.5,–

Compound,% Inhibition [%],% Inhibition (% Inhibition) [%]
CN(C)CCCN1C(=O)c2[nH]nc(-c3ccc(Cl)cc3O)c2C1c1ccc(Cl)cc1 (stereo not drawn) [TCMDC-124910],-62.01,–
O=C1CN(C(=O)CCC2CCCC2)C(c2ccc(F)cc2)c2cc(F)ccc2N1 (stereo not drawn) [TCMDC-124463],-48.27,–
CC[C@H]1CN2CC[C@H]1C[C@@H]2[C@@H](OC(=O)c1ccc(Cl)cc1)c1ccnc2ccc(OC)cc12 [TCMDC-125492],-10.63,–
O=C(CC1CCCC1)Nc1ccc2c(c1)CCC2 [TCMDC-124327],8.334,–
CCn1cc2c3c(cc(C(=O)N[C@@H](Cc4ccccc4)[C@H](O)CNCc4cccc(OC)c4)cc31)N(C)S(=O)(=O)CC2 [TCMDC-135784],29.74,–
CC(=O)c1c[nH]c(C(=O)Nc2ccc(-c3cn4ccccc4n3)cc2)c1 [TCMDC-124599],36.18,–
CCCCCCN1CCC(NCc2ccc(C(F)(F)F)cc2)CC1 [TCMDC-141669],-50.38,–
C=C1C(C(=O)OCC)=CN(CC)c2cc(O[C@@H]3CCN(C(=O)OC(C)(C)C)C3)ccc21 [TCMDC-135647],15.51,–
Cc1ccc(NC(=O)c2cc([N+](=O)[O-])ccc2NCc2cccnc2)cc1Cl [TCMDC-124571],7.674,–
C=CCn1c(SCC(=O)Nc2cc(Cl)ccc2Cl)nc2sc(C)cc2c1=O [TCMDC-124996],8.476,–
CC(C)c1cc(N)c2cc(NC(=O)COCC(=O)Nc3ccc4nc(C(C)C)cc(N)c4c3)ccc2n1 [TCMDC-140151],20.51,–
CC(C)C[C@H](NC(=O)c1ccc(OCCN2CCOCC2)cc1)C(=O)N[C@H](/C=N/N(C)C(=O)c1ccccc1)CCc1ccccc1 [TCMDC-135854],17.32,–
COc1ccc(CN(C)CCCc2ccc(NC(=O)c3cccc4c(=O)c5ccccc5[nH]c34)cc2)cc1OC [TCMDC-131963],13.74,–
Cc1ccc(O)c(CN2CCCC(COC(c3ccc(F)cc3)c3ccc(F)cc3)C2)c1 (stereo not drawn) [TCMDC-136033],-2.358,–
CC(C)(C)c1cc(/C=C/C(=O)NC2CCC(CN3CCC(c4c[nH]c5ccccc45)CC3)CC2)cc(C(C)(C)C)c1O (stereo not drawn) [TCMDC-139757],–,96.1
CN(C)c1ccc(C2c3nc[nH]c3CCN2C(=O)Nc2cccc([N+](=O)[O-])c2)cc1 (stereo not drawn) [TCMDC-141569],12.33,–
Cc1cccc2[nH]c(-c3cccc(-c4ccc(NC(=O)CC5NC(=O)c6ccccc65)cc4)c3)nc12 (stereo not drawn) [TCMDC-137094],-30.82,–
O=C(Nc1cccc(C(F)(F)F)c1)c1ccc(S(=O)(=O)NC2CCN(CC3CCCCC3)C2)cc1 (stereo not drawn) [TCMDC-132772],86.66,–
CCN(CC)c1nc(N)c2c(N)nc3c(c2c1C#N)C(=O)CN3Cc1ccccc1 [TCMDC-125024],94.19,–
COc1cc2nc(NCc3cccc(CNC(=O)c4ccc(-c5ccc(C(C)=O)cc5)cc4)c3)nc(N)c2cc1OC.O=C(O)C(F)(F)F [TCMDC-138177],117.9,–
CC(CNC(=O)[C@H]1CNCCN1C(=O)CCCc1ccccc1)c1ccccc1 (stereo partly drawn) [TCMDC-141268],55.69,–
